Assay outcomes from PubChem BioAssay.
15-hLO-2 inh: qHTS Assay for Inhibitors of 15-hLO-2 (15-human lipoxygenase 2) | Polyunsaturated fatty acid lipoxygenase ALOX15B (Homo sapiens), O15296 | purified 15hLO-2, xylenol orange hydroperoxide absorbance | Potency, µM (top dose mostly 57.1 µM), most hits filed as inhibitors | actives 0.56% (n = 110,000) | AID 881, 2007; further: nearly all actives have a fitted effect of over 60% in size
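Read-out: hydroperoxide product oxidises ferrous iron, measured as xylenol orange complex via the 573-to-405 nm absorbance ratio after 30 min. Reaction: 50 nM enzyme, 15 min compound preincubation, 45 uM arachidonic acid, 90 min RT, Hepes pH 7.5 with Triton X-100.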
12-hLO inh: qHTS Assay for Inhibitors of 12-hLO (12-human lipoxygenase) | Polyunsaturated fatty acid lipoxygenase ALOX12 (Homo sapiens), P18054 | purified 12-hLO, xylenol orange hydroperoxide absorbance | Potency, µM (doses to about 57.1 µM), most hits filed as inhibitors | actives 0.12% (n = 150,000); further: nearly all actives have a fitted effect of over 55% in size
Target sequence (P18054 whole entry, looked up): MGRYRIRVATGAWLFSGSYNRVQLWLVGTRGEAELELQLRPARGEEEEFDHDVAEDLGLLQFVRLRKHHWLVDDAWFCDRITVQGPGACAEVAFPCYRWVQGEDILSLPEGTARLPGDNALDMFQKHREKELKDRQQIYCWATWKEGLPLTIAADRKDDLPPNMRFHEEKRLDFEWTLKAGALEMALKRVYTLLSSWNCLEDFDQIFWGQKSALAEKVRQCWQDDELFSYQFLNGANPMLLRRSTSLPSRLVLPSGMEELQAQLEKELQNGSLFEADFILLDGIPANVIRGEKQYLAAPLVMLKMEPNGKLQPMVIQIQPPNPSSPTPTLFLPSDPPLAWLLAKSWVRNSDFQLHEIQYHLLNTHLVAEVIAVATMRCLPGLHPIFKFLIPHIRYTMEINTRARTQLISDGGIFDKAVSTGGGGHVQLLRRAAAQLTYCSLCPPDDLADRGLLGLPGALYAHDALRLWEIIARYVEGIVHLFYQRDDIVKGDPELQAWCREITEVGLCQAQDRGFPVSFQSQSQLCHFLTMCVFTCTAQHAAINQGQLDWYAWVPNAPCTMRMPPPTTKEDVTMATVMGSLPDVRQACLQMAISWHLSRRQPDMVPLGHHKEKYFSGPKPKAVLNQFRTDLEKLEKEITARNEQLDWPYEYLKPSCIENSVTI
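Hydroperoxide formation by human 12-lipoxygenase from 40 uM arachidonic acid was followed colorimetrically via ferric-xylenol orange complex, using the 573/405 nm absorbance ratio. Enzyme concentration was 150 nM, with 30 min reaction at room temperature.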
IMPase cell inh: qHTS Assay for Identifying the Cell-Membrane Permeable IMPase Inhibitors. Inositol monophosphatase 1 (Rattus norvegicus), P97697. inhibition (IP1 accumulation), % at 46.1 µM. CHO-M1 cells, IP1 accumulation, HTRF TR-FRET ratio. 120,000 tested, under 10 active; active means well fitted curve in the direction sought with a large enough effect in the signal ratio, not every such curve was filed as active; inconclusive means small, poorly fitted or top-dose-only effect, or a change in a side signal; inactive means no such curve, though single readings can be large or run the other way; the % refers to the signal ratio;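 further: cells stimulated with carbachol in lithium chloride buffer; higher means more IMPase inhibition seen as more IP1 and lower FRET ratio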
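Cellular IMPase inhibition is scored as a rise in cytosolic IP1, detected by competitive TR-FRET between d2-labelled IP1 and a europium anti-IP1 antibody. M1-expressing CHO cells were stimulated with carbachol for 30 min at 37C, with lithium (50 mM LiCl) present in the buffer.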
PNC inhibitor: High Content Assay for Compounds that inhibit the Assembly of the Perinucleolar Compartment; PC3M PTB-GFP, PNC prevalence imaging, 16 h; active compounds read low; activity change (PNC), negative = inhibition, % at 10 µM; actives 3.1% (n = 140,000);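 active means readout at or below -70, meaning at least 70% loss of cells showing the perinucleolar compartment, a nuclear body marking cancer cells; inconclusive means readout between -30 and a set limit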
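Compounds are pinned in duplicate onto adhered PC3M cells stably expressing GFP-tagged PTB and incubated 16 h at 37 C. Cells are then fixed, nuclei stained with Hoechst, and PNC-positive cells counted.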
IMPase Li cell: qHTS Assay for Identifying the Cell-Membrane Permeable IMPase Inhibitors: Potentiation with Lithium | CHO-M1 cells, IP1 TR-FRET (IP-One), carbachol + lithium | Potency, µM (doses to about 59.4 µM), actives largely listed as inhibitors | actives 0.35% (n = 210,000);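 further: IP1 builds up when IMPase is blocked and the TR-FRET signal falls; nearly all actives have a fitted effect of over 50% in size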
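IP1 accumulation measured by competitive TR-FRET in lysed CHO-M1 cells after 30 min compound exposure at 37C, with a small lithium addition to potentiate weak responses. Hill-equation AC50 from ratio and donor-channel data.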
HPGD inh: qHTS Assay for Inhibitors of HPGD (15-Hydroxyprostaglandin Dehydrogenase) | actives 4.3% (n = 150,000) | 15-hydroxyprostaglandin dehydrogenase [NAD(+)] (Homo sapiens), P15428 | purified HPGD, NADH fluorescence kinetic, PGE2 substrate | Potency, µM, usual class: inhibitors; active means well fitted inhibition curve with a large enough effect, not every such curve was filed as active; inconclusive means small, poorly fitted or top-dose-only effect, or another doubt; inactive means no such curve, though single readings can be large or run the other way
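20 nM HPGD preincubated 15 min at room temperature with compound in 50 mM Tris-HCl pH 8, 0.01% Tween 20. Started with 1 mM NAD+ and 30 uM prostaglandin E2; NADH fluorescence (360/450 nm) read 5 times over 30-s intervals, last minus first.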
A number is an active result; – = inactive; ? = inconclusive; · = not tested or not shown; [ ] = another dose, or the depositor's remark. An excerpt weighted towards active compounds, which were near 5.4% of everything screened. Unless noted, the call rests on the fitted dose curve; in most records, active means well fitted curve in the direction sought with a large enough effect; inconclusive means small, poorly fitted or top-dose-only effect, or another doubt; inactive means no such curve, though single readings can be large; an effect the other way counts as inactive or inconclusive.

SMILES | 15-hLO-2 inh | 12-hLO inh | IMPase cell inh | PNC inhibitor | IMPase Li cell | HPGD inh
Cc1ccc(Cn2nnc3c(=O)[nH]c(C4CCCN(C(=O)Nc5ccc(F)cc5)C4)nc32)cc1 (stereo not given) | – | – | – | – | · | ·
Clc1ccc(C2=NN=C3COc4ccccc4N3C2)cc1 | · | – | · | – | – | 20µM
O=C(c1ccco1)N1CCC2(CC1)CN(c1cccc(-c3ccccc3)c1)C2 | – | – | · | · | – | ?
O=C(CSc1n[nH]c(-c2cc(Cl)ccc2Cl)n1)NCCN1C(=O)CSC1=O | · | – | – | – | – | 16µM
c1ccc(CSc2nnc(-c3cccs3)o2)cc1 | – | – | – | – | – | 20µM
Cc1ccc(C)c(N2CCN(C3(c4ccccc4)C(=O)c4ccccc4C3=O)CC2)c1 | · | · | – | · | · | ·
Cc1ccc(C(=O)Nc2sc(C)c(C)c2C(=O)c2ccccc2)cc1 | · | – | – | – | – | 20µM
COc1cccc(C(=O)Oc2cc3c4c(c2)C(C)=CC(C)(C)N4C(=O)C3=O)c1 | · | – | – | – | – | 28µM
COc1ccc(N2CCN(C(=O)CSc3ccccc3)CC2)cc1 | – | – | – | – | – | –
C(/CCc1ccccc1)=N\n1cnnc1 | · | – | – | -100.0 | – | –
COc1ccc(C(C)=O)cc1CSc1nnc(Nc2ccc(C)cc2)s1 | · | – | · | -113 | – | ?
NS(=O)(=O)c1ccc(NC(=O)c2cc(-c3cccs3)nc3ccccc23)cc1 | · | – | – | -115.1 | – | ?
CCCC(=O)NC(=S)Nc1ccccc1OC | – | – | – | – | – | –
COc1ccccc1CNC(=O)Cn1cccc1 | – | – | – | ? | – | 16µM
Cn1c(C(=O)NCCc2c[nH]c3ccccc23)cc2sccc21 | – | – | – | -81 | – | –
O=C(CSc1nc2ccccc2c(=O)[nH]1)c1ccc(O)c(O)c1 | – | – | – | ? | – | 15.8µM
Cc1sc(NC(=O)c2cccs2)c(C(N)=O)c1C | – | – | – | – | – | 25µM
N[C@@H](CO)C(=O)NNCc1ccc(O)c(O)c1O | – | – | – | · | – | –
COCc1cc(C)nc2sc(C(=O)Nc3ccccc3O)c(N)c12 | · | · | – | · | · | ·
CNC(=O)[C@@H]1O[C@@H](n2cnc3c(NCc4ccc(N)cc4)ncnc32)[C@@H](O)[C@H]1O | – | – | – | · | · | ·
Cc1ccc(Cn2nnc3c(=O)[nH]c(C4CCN(C(=O)c5cccs5)CC4)nc32)cc1 | – | – | – | – | – | 14µM
Cc1[nH]c2ccccc2c1Cc1nnc(SCCC#N)o1 | · | – | – | -100 | – | –
COc1ccc(-c2c(C)nn3c(N)c(C#N)cnc23)cc1OC | · | · | · | · | – | ·
COc1cc(C(=O)N2CCN=C2c2ccccc2)cc(OC)c1OC | – | – | – | -100 | – | –
CCOC(=O)c1ccc(N(CC(=O)NC2CCCC2)C(=O)CNC(=O)c2ccco2)cc1 | – | – | – | -85.5 | – | –
SMILES | 15-hLO-2 inh | 12-hLO inh | IMPase cell inh | PNC inhibitor | IMPase Li cell | HPGD inh
Fc1ccc(-c2nnc(CSc3nnc(-c4cccs4)o3)o2)cc1 | – | – | – | ? | – | ?
Cc1ccc(NC(=O)Cn2cc(S(=O)(=O)N3CCC(C)CC3)c3ccccc3c2=O)c(Br)c1 | · | · | – | · | · | ·
COc1ccc2oc(=N)c(-c3nnc4n3CCCCC4)cc2c1 | – | – | – | – | – | ?
CCOC(=O)c1c(NC(=O)CSc2nnc(-c3ccc(C)cc3)o2)sc(C(C)=O)c1C | – | – | – | – | – | –
Cc1sc2ncnc(NCC3(N4CCOCC4)CCCCC3)c2c1C | – | – | – | – | – | –
COC(=O)c1cc(C(=O)OC)cc(N2C(=O)CC(NNC(=O)c3ccccc3Cl)C2=O)c1 (stereo not given) | · | – | · | -99 | – | –
COc1ccccc1C(=O)Nc1ccc2oc(-c3cccc4c(Br)cccc34)nc2c1 | · | · | – | · | · | ·
Cc1ccc(-c2nnc(Nc3ccccc3O)c3ccccc23)cc1 | · | · | – | · | · | ·
O=C1/C(=C/c2ccccc2)Nc2ccccc21 | – | – | – | – | – | 18µM
CC(CC(=O)O)(CC(=O)O)c1ccccc1 | –[11.4 µM] | –[11.4 µM] | · | · | – | –
Cc1ccc(C(=O)/C=C\Nc2ccc(C)c(C)c2)cc1 | · | – | · | – | – | –
CC(C)(C)C1CCc2c(sc(NC(=O)c3cc4ccccc4c(=O)o3)c2C(N)=O)C1 (stereo not given) | · | · | – | · | · | ·
C=CCn1c(N)c(C(=O)OCC)sc1=S | – | – | – | – | – | –
Cc1ccccc1-c1nnc(-c2ccccc2C)o1 | · | – | – | – | – | –
Cc1c(Br)c([N+](=O)[O-])nn1CC(=O)Nc1ccc(Cc2ccncc2)cc1 | · | – | · | -93 | – | –
O=C(N[C@@]1(C(=O)O)C[C@@H]1c1ccccc1)c1ccccc1 | –[11.4 µM] | –[11.4 µM] | · | · | – | –
CCCCCCCC1=Cc2ccccc2C(C(C(C)=O)C(=O)OC)N1C(=O)OC (stereo not given) | · | –[11.4 µM] | · | · | – | –
Cc1ncn(-c2ccccc2O)c1C | –[11.4 µM] | –[11.4 µM] | · | · | – | ?
c1ccc(CNc2ncnc3nc[nH]c23)cc1 | – | – | – | – | – | –
c1ccc2[nH]c(SN3CCOCC3)nc2c1 | ? | – | – | – | – | 11.2µM
Cc1nn(Cc2ccccc2)c2c1C(c1ccc(Cl)cc1)C(C#N)=C(N)O2 (stereo not given) | · | – | –[0.0738 µM] | ? | – | 1µM
COc1ccc(C(=O)Nc2ccc(NC(=O)c3cccs3)cc2)cc1OC | · | · | – | · | · | ·
CCOc1ncccc1C(=O)OCc1nnc(-c2ccccc2)o1 | – | – | ? | – | – | 16µM
O=C(c1ccc(COc2ccccc2[N+](=O)[O-])o1)N1CCCCC1 | – | – | – | – | – | 22µM
Cc1nn(Cc2ccccc2)c(C)c1N | · | – | · | -90 | – | –
CCN(CC)c1ccc(NC(=O)c2ccccc2)cc1S(=O)(=O)Nc1ccccc1OC | · | – | · | ? | – | 1.8µM
O=C(CC(=O)c1cc(Cl)ccc1O)c1ccccc1 | – | – | – | ? | – | 25µM
COc1cc2[nH]c(=S)nc(NCCC(C)C)c2cc1OC | · | · | · | · | – | ·
C=CCNC(=O)CNS(=O)(=O)c1ccc(F)cc1 | – | – | – | – | – | 32µM
